PfHsp90 yeast 2 – reduces growth (ATP signal) of yeast expressing P. falciparum Hsp90 | S. cerevisiae expressing PfHsp90, BacTiter-Glo ATP, 48 h; yeast lacking PDR1 and PDR3 efflux regulators | inhibition, % at 9.4 µM | 310,000 compounds, 0.32% hits;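 active means every replicate shows inhibition above about 80%, whatever the replicate mean, limit read from the data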
tim10-1 inh – tim10-1 yeast growth inhibition; S. cerevisiae tim10-1 ts strain growth, BacTiter-Glo, 24 h; 330,000 compounds, 2.2% hits; inhibition, % at 20 µM;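 active means inhibition of at least 40%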;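 further: mutant grown at 25 °C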
NALP3 yeast inh – blocks the NALP3 inflammasome reconstituted in yeast. inhibition, % at 10 µM. Yeast reconstituted NLRP3/ASC/caspase-1, beta-gal luminescence, 24 h. 330,000 compounds, 0.39% hits;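 active means inhibition of 50% or more; inactive means inhibition below 50%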
SKKanGAS inh – SKKanGAS growth inhibition. S. pyogenes SKKanGAS, kanamycin growth, BacTiter-Glo, 6 h. inhibition, % at 7.5 µM. 300,000 compounds, 1.3% hits. AID 1662;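 active means mean replicate score, as percent of positive control median, at least 50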;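 further: strain carries kanamycin resistance gene driven by streptokinase promoter and grows in 40 µg/ml kanamycin; loss of luminescence reflects streptokinase promoter inhibition or plain growth inhibition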
tim23-1 inh – tim23-1 yeast growth inhibition; S. cerevisiae tim23-1 growth, BacTiter-Glo luminescence, 24 h; inhibition, % at 20 µM; 330,000 compounds, 1.3% hits; AID 463212;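 active means growth inhibition of the mutant yeast at or above 50%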;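 further: temperature-sensitive mutant grown at 25 °C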
TIM10 inh – TIM10 yeast growth inhibition | S. cerevisiae TIM10 strain growth, BacTiter-Glo luminescence, 24 h | inhibition, % at 10 µM | 330,000 compounds, 1.4% hits;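 active means inhibition of 40% or more at the single tested concentration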;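 further: wild-type TIM10 isogenic control strain grown at permissive 25 °C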
Each line names hits and unclear results; the compound was inactive in the other large screens. Most compounds without a hit are left out; they make up all but 4.5% or so of the library.

Cc1c(CCCl)c(Cl)n2c(nc3ccccc32)c1C#N	PfHsp90 yeast 2 103 (no result: tim10-1 inh, NALP3 yeast inh, SKKanGAS inh, tim23-1 inh, TIM10 inh)
O=C(/C=C/c1cccs1)N1CCOCC1	none
Cc1cc(NCc2ccccn2)n2ncc(-c3ccccc3)c2n1	SKKanGAS inh 65.8
COc1ccc(NS(=O)(=O)c2ccc3nc(COc4cccc5ccccc45)[nH]c3c2)cc1	SKKanGAS inh 71
O=C(O)/C=C/c1cccc(OCc2ccccc2)c1	none
CCCS/C(N)=N/N=C/c1ccccc1O	none
Cc1ccc(NC(NC(=O)c2ccccn2)C(Cl)(Cl)Cl)cc1 (stereo not given)	none
Brc1cccc(C2Nc3cccc4cccc(c34)N2)c1	none
O=C(N/N=C1/C(=O)c2cccc3cccc1c23)c1ccc(Cl)cc1	SKKanGAS inh 100
O=S(=O)(NCc1ccc(C(F)(F)F)cc1)c1ccc(-n2cnnn2)cc1	none
O=C(O)c1ccc(CSc2nc(-c3ccc(Cl)cc3)cc(C(F)(F)F)n2)cc1	SKKanGAS inh 52
CNC[C@H](Cc1ccccc1)NC[C@@H](Cc1cccc2ccccc12)NCCc1ccc(C)cc1	SKKanGAS inh 94
O=C1c2ccccc2C2=Nc3ccccc3SC(c3cccc(F)c3)C12 (stereo not given)	SKKanGAS inh 79.0
COCc1ccc(O)c2ncccc12	SKKanGAS inh 61
Cc1nn(C)c(Cl)c1CN1CCCC(C(=O)Nc2ccc(-c3cscn3)cc2)C1 (stereo not given)	SKKanGAS inh 50
CCC(CC)C(=O)Nc1nnc(S(=O)(=O)Nc2ccc(OC)cc2)s1	none
Cc1ccc(S(=O)(=O)NCC(=O)OCC(=O)N2N=C(c3ccc(Cl)cc3)CC2c2ccco2)cc1C (stereo not given)	SKKanGAS inh 70
Cc1cc(NCc2ccccn2)n2nc(C)c(-c3ccc(Cl)cc3)c2n1	SKKanGAS inh 81.1
CCCCNC(=O)c1cn(CC(C)C)c(=O)c2c1c1ccccc1n2C	SKKanGAS inh 54
CC(=NNc1nc2ccccc2o1)c1ncccn1	PfHsp90 yeast 2 125.6 (no result: tim10-1 inh, NALP3 yeast inh, SKKanGAS inh, tim23-1 inh, TIM10 inh)
CCN1C(=O)/C(=C/c2nc3ccccc3c(=O)[nH]2)c2ccccc21	none (no result: tim10-1 inh, NALP3 yeast inh, SKKanGAS inh, tim23-1 inh, TIM10 inh)
Cc1ccc(-c2nn(-c3ccc(F)cc3)cc2C(=O)N(C)CC(=O)Nc2ccc(N3CCOCC3)cc2)cc1	none (no result: PfHsp90 yeast 2)
CCOc1ccc2nc(NC(=O)CN3CCC(n4nnc5cc(C(F)(F)F)ccc54)CC3)sc2c1	SKKanGAS inh 52
Cc1ccc(OCc2n[nH]c(=S)n2C2CCCCC2)cc1	PfHsp90 yeast 2 90
CCCC(=O)Nc1ccc(NC(=S)NC(=O)c2cccs2)cc1	none
Cc1ccc2c(c1)/C(=N/N1C(=O)c3ccccc3C1=O)C(=O)N2	none
Fc1ccccc1Sc1ccccc1CNC1=NCCN1	none
O=C(O)c1ccccc1-c1ccccc1C(=O)NCc1ccccc1F	none
COc1ccc2[nH]cc(C=O)c2c1	none (no result: PfHsp90 yeast 2)
Cc1cccc2[nH]c3c(N4CC=C(c5ccc(F)cc5)CC4)ncnc3c12	SKKanGAS inh 82 (no result: PfHsp90 yeast 2)
O=[N+]([O-])c1ccc(Sc2cccc[n+]2[O-])c2nonc12	PfHsp90 yeast 2 97, SKKanGAS inh 102 (no result: tim10-1 inh, NALP3 yeast inh, tim23-1 inh, TIM10 inh)
COc1ccc(NCc2ccsc2)cc1	none
COc1ccc2c(c1)c(CC(=O)NCc1cc([N+](=O)[O-])ccc1O)c(C)n2C(=O)c1ccc(Cl)cc1	SKKanGAS inh 51.5
CC(=O)c1c(C)[nH]c(C(=O)OCC(=O)Nc2ccc3c(c2)OCCO3)c1C	none (no result: SKKanGAS inh)
CC(C)(C)NC(=S)NNC(=O)[C@H]1C[C@@H]1c1ccccc1	none
CCc1ccc(-c2nc(SCC(=O)NC3CC3)n[nH]2)cc1	none
Cc1cccc(-c2cc3nc(-c4ccccc4)cc(=O)n3[nH]2)c1	none
CC(=C/c1ccccc1)/C=N/N1CCN(Cc2ccc(C)cc2)CC1	none
O=C(Nc1ccccc1)C(Cl)C(=O)c1ccccc1 (stereo not given)	PfHsp90 yeast 2 106
Cc1cc(C)cc(NC(=O)C(OC(=O)c2ccc(NC(=O)CC#N)cc2)c2ccccc2)c1 (stereo not given)	SKKanGAS inh 57 (no result: PfHsp90 yeast 2)
Oc1ccc(N=Nc2ccc3c(c2)OCCO3)c2cccnc12	SKKanGAS inh 88
O=C(N/N=C/c1ccc(Cl)cc1Cl)c1ccc2nc[nH]c2c1	none
CCOc1cc(C2c3c(oc4ccccc4c3=O)C(=O)N2c2nccs2)ccc1O (stereo not given)	none
Cc1ccc2c(=O)[nH]c(Nc3nc(C)cc(-c4ccccc4)n3)nc2c1	SKKanGAS inh 89
COc1cc(C)ccc1NC(=O)Cc1csc(NC(=O)Nc2ccccc2OC)n1	SKKanGAS inh 56 (no result: PfHsp90 yeast 2)
COc1ccc(NS(=O)(=O)c2ccc(C)c(C(=O)N3CCC3)c2)cc1	none (no result: PfHsp90 yeast 2)
COc1ccccc1NC(=O)Nc1nc(CC(=O)N2CCN(c3ccccc3OC)CC2)cs1	SKKanGAS inh 59 (no result: PfHsp90 yeast 2)
Nc1nc(Nc2cccc(Cl)c2)nc(NCc2ccco2)c1[N+](=O)[O-]	SKKanGAS inh 75
CC(C)c1nnc(NC(=O)c2nc(S(=O)(=O)Cc3ccccc3)ncc2Cl)s1	none
O=C(c1cnn(C(=O)c2ccc(O)cc2)c1)c1ccccc1O	none (no result: PfHsp90 yeast 2)
Cc1cc2oc(=O)cc(CN(C)Cc3ccccc3Cl)c2cc1C	SKKanGAS inh 62
COc1nc(Nc2nc3ccccc3c(=O)[nH]2)nc2ccc(C)cc12	SKKanGAS inh 85
C/C(N)=C(/C#N)C(=O)CSc1nc2cc(Cl)ccc2c(=O)n1Cc1ccco1	SKKanGAS inh 60.6 (no result: PfHsp90 yeast 2)
CCc1ccc(NC(=O)c2ccc(F)c(S(=O)(=O)NCC3COc4ccccc4O3)c2)cc1 (stereo not given)	SKKanGAS inh 49.7
Cc1cccc(C)c1-n1cccc1/C=C1\SC(=S)N(c2cccc(C(=O)O)c2)C1=O	SKKanGAS inh 111
Brc1cc(-c2ccccc2)nc(-c2ccccc2)n1	SKKanGAS inh 51 (no result: PfHsp90 yeast 2)
Cc1ccc(C2=N/C(=C/c3cccs3)C(=O)N2Nc2ccccc2)cc1	none
O=C(Nc1nc(-c2ccccn2)cs1)c1ccc(-c2ccccc2F)o1	PfHsp90 yeast 2 96.1 (no result: SKKanGAS inh)
COCCCn1c(=O)/c(=C\c2ccccc2OC(C)C)s/c1=C(/C#N)C(=O)Nc1ccc(C(=O)O)cc1	SKKanGAS inh 54
COc1ccccc1-c1cc(=O)c2c(O)ccc([N+](=O)[O-])c2o1	SKKanGAS inh 70
COc1cc(C(=O)NCCC(=O)NC2CCC(C)CC2)cc(OC)c1OC (stereo not given)	none
c1ccc(CCNc2nc(-c3ccccn3)cs2)cc1	SKKanGAS inh 120.7
Cc1cc(OCCSc2nnc(-c3cccs3)n2C)ccc1Cl	none
CCN(CC)Cc1nc2c(c(=O)[nH]1)C(CC)(CC)Cc1ccccc1-2	none

Compound activity: PubChem BioAssay, several laboratories
